Compounds without any hit were thinned out: in the full panel of roughly 83,000, 20% have a hit.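 For each line, cells grew in 96-well plates with the test compound present at a single concentration for 48 hours.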 A number with no mark means an inactive call. Calls of active or inactive are those of the source. Rule for the calls: active = growth percent below 10; inactive = the rest.

For the first test, the system named is UO-31 renal. In words: NCI-60 one-dose screen, 48 h (100 = growth as untreated, 0 = no growth, -100 = all killed). To be noted: 1 µM.
Take `CC/C(=C(/c1ccc(O)cc1)c1ccc(OCCN(C)C(=O)COCCOCCNC(=O)c2ccc3c(c2)CN([C@@H]2CCC(=O)NC2=O)C3=O)cc1)c1ccccc1`: the growth is 87.2%.

As for `CC/C(=C(/c1ccc(O)cc1)c1ccc(OCCN(C)C(=O)CCOCCNC(=O)Cc2ccc3c(c2)CN([C@@H]2CCC(=O)NC2=O)C3=O)cc1)c1ccccc1`, the growth is 92%.

Regarding `CC/C(=C(/c1ccc(O)cc1)c1ccc(OCCN(C)C(=O)COCCOCCNC(=O)Cc2ccc3c(c2)CN([C@@H]2CCC(=O)NC2=O)C3=O)cc1)c1ccccc1`, the growth was 91.6%.

`CC/C(=C(\c1ccc(O)cc1)c1ccc(OCCNC)cc1)c1ccccc1`: the growth is 90.2%.

In the case of `CC/C(=C(\c1ccc(O)cc1)c1ccc(OCCN(C)C(=O)CCOCCNC(=O)c2ccc3c(c2)CN([C@@H]2CCC(=O)NC2=O)C3=O)cc1)c1ccccc1`, the growth was 91.9%.

The same test, now with this note: 10 µM.
Consider `CC/C(=C(/c1ccc(O)cc1)c1ccc(OCCN(C)C(=O)COCCOCCNC(=O)c2ccc3c(c2)CN([C@@H]2CCC(=O)NC2=O)C3=O)cc1)c1ccccc1`, for which the growth was 87.7%.

With `CC/C(=C(/c1ccc(O)cc1)c1ccc(OCCN(C)C(=O)CCOCCNC(=O)Cc2ccc3c(c2)CN([C@@H]2CCC(=O)NC2=O)C3=O)cc1)c1ccccc1`, the growth is 86.8%.

For `CC/C(=C(/c1ccc(O)cc1)c1ccc(OCCN(C)C(=O)COCCOCCNC(=O)Cc2ccc3c(c2)CN([C@@H]2CCC(=O)NC2=O)C3=O)cc1)c1ccccc1`, the growth is 89.4%.

As to `CC/C(=C(\c1ccc(O)cc1)c1ccc(OCCNC)cc1)c1ccccc1`, the growth is 62.7%.

`CC/C(=C(\c1ccc(O)cc1)c1ccc(OCCN(C)C(=O)CCOCCNC(=O)c2ccc3c(c2)CN([C@@H]2CCC(=O)NC2=O)C3=O)cc1)c1ccccc1`: the growth was 89.9%.

The same test, now with this note: 10 µM unless noted.
Take `O=C(Nc1ccc(S(=O)(=O)N2CCCCC2)cc1)C(Cl)Cl`: the growth is 97%.

Turning to `O=C(c1ccc(Cl)cc1)C1[C@H](c2ccccc2Cl)[C@@H](c2ccccc2)NC12C(=O)Nc1ccccc12` (stereo partly specified), the growth was 3.34% (active).

As to `O=C(c1ccc(O)cc1)C1[C@H](c2ccc(Cl)cc2)[C@@H](c2ccccc2)NC12C(=O)Nc1ccccc12` (stereo partly specified), the growth is 3.54% (active).

On to `Cc1ccc2nc(SCc3ccccc3F)n(-c3ccccc3)c(=O)c2c1`, for which the growth is 83.7%.

`CCCCNc1ccc2c3c(cccc13)C(=O)N(NCC(O)COc1ccc3c(C)cc(=O)oc3c1)C2=O` (stereo unspecified): the growth is 43.5%.

On to `c1n[nH]cc1-c1nc2ccc3[nH]ncc3c2c2c1CC1(CC2)COC1`, for which the growth was 95.7%.

In the case of `CCN1CCN(Cc2ccc(C(=O)Nc3cccc(Nc4ccc5c(OC)cccc5n4)c3)cc2C(F)(F)F)CC1`, the growth is -85.8% (active).

As to `O=C(NN1C(=O)/C(=C/C=C/c2ccc([N+](=O)[O-])o2)SC1=S)c1ccc([N+](=O)[O-])cc1`, the growth was -100% (active).

As to `C=CCn1c(O)c(N=Nc2nc(-c3cc4ccccc4oc3=O)cs2)c2ccccc21`, the growth was 101%.

In the case of `CCCCCCCCCCCCCCCCCC(=O)Nc1ccc(OC)cc1`, the growth was 88.8%.

Regarding `Cn1cc(-c2cc(N)n3nc(-c4c[nH]c5ccc(Cl)cc45)cc3n2)c2cc(Br)cnc21`, the growth was -39.3% (active).

With `COC(=O)c1ccc(-c2c(-c3ccccc3)c(F)c3oc(C(=O)OC)c(N)c3c2-c2ccccc2)cc1`, the growth was 88.6%.

On to `COc1ccc(-c2nc3ccccc3n2CC(=O)N=Nc2c(O)[nH]c3ccc(Br)cc23)cc1`, for which the growth is 66.7%.

As to `O=C(N/N=C/c1c[nH]c2ccccc12)Nc1ccccc1Cl`, the growth is 23.2%.

`COc1ccc(CCC2NCCc3c(Br)c4c(c(OC)c32)OCO4)cc1` (stereo unspecified): the growth was 21.1%.

With `CN(C)c1nc(NCCNS(=O)(=O)c2ccc(C(=O)/C=C/c3ccc(Cl)cc3)cc2)nc(N2CCOCC2)n1`, the growth is -61% (active).

For `COc1ccccc1NC(=O)N/N=C/c1c[nH]c2ccccc12`, the growth was 39.1%.

As to `O=C1/C(=C/c2cnc(-c3ccccc3)s2)SC(=S)N1Cc1ccc2c(c1)OCO2`, the growth is 86.5%.

As to `N#CC1=C(c2cccs2)Nc2c(c(-c3ccccc3)nn2-c2ccccc2)C12C(=O)Nc1ccccc12` (stereo unspecified), the growth was 18.2%.

Turning to `COc1ccc2[nH]c(=O)cc(-n3ncc(C(=O)/C=C/c4cc(OC)c(OC)c(OC)c4)c3C)c2c1`, the growth is -36.2% (active).

Turning to `C[C@H](NC(=O)c1ccc2c(-c3ccc(C(F)(F)F)cc3)cccc2c1)c1ccccn1`, the growth is 13.6%.

As to `Cn1cc(Nc2ncnc(-c3ccc(N4CCCC4)c(C#N)c3)n2)cn1`, the growth is 41.9%.

In the case of `CCCCCCCCc1cccc(CC(=O)Nc2ccc(C)cc2C(=O)O)c1`, the growth is 53.8% [25 µM].

Regarding `O=C1CCC(N2C(=O)c3cccc(NCCCCCC(=O)N4CCN(c5ccc6nc7c(nc6c5C(F)(F)F)C(=O)c5ncccc5C7=O)CC4)c3C2=O)C(=O)N1` (stereo unspecified), the growth was -94.5% (active).

`CN1C(=O)/C(=C\C(=O)c2cc3ccccc3oc2=O)c2ccccc21`: the growth was 53.6%.

In the case of `Cc1ccc2nc(NC(=O)Nc3cccc(Cl)c3)sc2c1`, the growth was 82%.

Turning to `O=C1Nc2ccccc2/C1=C\c1ccc(OCC(=O)c2ccc(Br)cc2)cc1`, the growth was 48.5%.

`COc1ccc2[nH]cc(-c3cc(N)n4nc(-c5c[nH]c6ccccc56)cc4n3)c2c1`: the growth is -74.9% (active).

For the compound `Cn1cc(-c2cc(N)n3nc(-c4c[nH]c5ccc(Cl)cc45)cc3n2)c2cccnc21`, the growth is -77.5% (active).

As for `Cc1ccc(-c2cc(C(=O)N=Nc3c(O)[nH]c4ccc(F)cc34)c3ccccc3n2)cc1`, the growth is 77.5%.

Regarding `O=C(NN1C(=O)/C(=C/C=C/c2ccc([N+](=O)[O-])o2)SC1=S)c1ccncc1`, the growth is -97.2% (active).
